Rows were chosen to be rich in hits. Some 3.6% of all compounds tested hit in one or more screens of this group.
LGR2 inh – blocks bursicon-induced cAMP signaling via Drosophila LGR2; 380,000 tested, 0.35% active; HEK293 LGR2, CRE-luciferase, bursicon-stimulated, 4 h; AID 720647; inhibition, % at 9.99 µM;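 active = drop in luminescence signal, shown as inhibition above about 50% in the replicate tests, limit read from the data, passing the limit was not always enough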;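 also: agonist challenge used bursicon conditioned medium at about half maximal strength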
EBV LMP1 NFkB – reduces LMP1-driven NF-kappaB luciferase signal; LMP1-induced NF-kappaB luciferase reporter cells, luminescence; inhibition, % at 12.5 µM; 350,000 tested, 0.69% active; in the data active = inhibition above about 41%
TROY signal inh – blocks TROY-dependent signaling in reporter cells. Q293 LMP1-TROYcd NF-kB luciferase reporter, 4 h. inhibition, % at 10 µM. 360,000 tested, 0.98% active. AID 1347056;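 active = compounds whose plate-normalised and pattern-corrected inhibition of the luciferase reporter signal at the single screening dose is 50% or more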
TWEAK Fn14 block – inhibitors of TWEAK-Fn14 interaction signaling | inhibition, % at 10 µM | 360,000 tested, 2% active | TWEAK-stimulated Fn14 reporter cells, luciferase luminescence, 8 h | AID 1159606; in the data active = inhibition above about 50%
HSF-1 act – increases HSF-1 driven luciferase reporter signal; 300,000 tested, 1.7% active; activation, % at 9 µM; AID 504408; NIH3T3-HGL HSF-1 luciferase reporter, MG132, 8 h; 100% = twice DMSO control signal;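 active = mean replicate activation of at least 50% with a set share of replicates each reaching 50%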
HSF1 inhib – HSF1 inhibition. AID 2098. NIH3T3-HGL HSE-luciferase, MG132-induced, luminescence 8 h; hits give low values. 300,000 tested, 0.77% active. activity change, negative = inhibition, % at 7.5 µM (by protocol);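 active = more than half of replicate wells show activity change below -50%, luminescence cut by over half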;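 also: luciferase reports HSF-1 transcriptional activity via heat shock element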
A number is an active result; – = inactive; · = not tested or not shown.

SMILES | LGR2 inh | EBV LMP1 NFkB | TROY signal inh | TWEAK Fn14 block | HSF-1 act | HSF1 inhib
CC(=O)Nc1ccc(NC2=C/C(=N/S(=O)(=O)c3cccs3)c3ccccc3C2=O)cc1 | 97.8 | – | 66.6 | 98.9 | – | -94.7
NC(=O)C1CCN(C(=O)CCSc2ccc(Cl)cc2)CC1 | – | – | – | – | – | –
C[C@@H]1CN([C@@H](C)CO)C(=O)Cc2cc(NS(C)(=O)=O)ccc2O[C@@H]1CN(C)S(=O)(=O)c1ccc(Cl)cc1 | – | · | · | · | · | ·
Nc1nnnn1CC(=O)N/N=C/c1ccccn1 | – | – | – | – | 98 | –
CCC(=O)Nc1cc(NC(=O)CSc2ncc(-c3ccc(F)cc3)n2Cc2ccco2)ccc1C | · | – | – | – | 76.8 | –
COC(=O)/C=c1\sc2ncnn2c1=O | – | – | · | 74 | – | –
CCC(C)NC(=O)c1cc2cc3ccc(OC)cc3nc2s1 (configuration not stated) | · | – | – | 51 | – | –
N=c1oc2cc(O)ccc2cc1C(=O)Nc1ccc(Br)cc1 | – | – | – | 72 | – | –
CCOc1cc(/C=N/NC(=O)CN2CCOCC2)ccc1OCc1ccccc1 | – | – | – | – | – | –
NC(=O)c1ccc(NC(=O)CC23CC4CC(CC(Br)(C4)C2)C3)cc1 | – | – | – | – | 76 | –
N#C/C(=N\Nc1cccc(C(F)(F)F)c1)C(=O)c1csc(-c2cccnc2)n1 | – | – | 66 | – | – | –
CCC(=O)N[C@H]1CC[C@H](CC(=O)NCc2ccccc2OC)O[C@@H]1CO | – | · | · | · | · | ·
C=CCc1cccc(/C=N/NC(=O)CNc2ccccc2OC)c1O | – | – | – | – | – | –
CCn1c(=O)n(CC)c2cc(N3CCCC3)c(NC(=O)c3ccc(OC)c(Br)c3)cc21 | – | – | – | – | – | -71.4
S=C(NCCSCc1ccc(Cl)cc1Cl)Nc1ccccc1 | · | – | – | – | 52 | –
CCNC(=O)C[C@@H]1C=C[C@H](NC(=O)C2CCOCC2)[C@@H](CO)O1 | – | · | · | · | · | ·
NNC(=O)CCN1CCCCC1 | – | – | 70 | 86 | – | –
COC(=O)c1ccsc1NC(=O)CCc1ccccc1 | – | – | – | – | 67.5 | –
Cc1ccc(Nc2nc(N)c3ccccc3n2)cc1C | 80.6 | – | – | 68.4 | – | –
N#C/C(=C\c1cc2ccccc2nc1N1CCOCC1)C(=O)Nc1ccc(N2CCOCC2)cc1 | – | – | 58 | – | – | –
CC1CCN(C(=O)CSc2ccc(-c3ccc4c(c3)OCCO4)nn2)CC1 | – | – | – | – | – | –
COc1ccc(-c2nnc(SCC(=O)NCCc3ccccc3)o2)cc1 | · | – | · | 87 | – | –
COc1cccc(/C=N/Nc2nc3ccccc3[nH]2)c1O | – | 83 | – | – | – | –
NNC(=O)COc1ccc(F)cc1 | – | – | – | – | – | –
COc1ccccc1-c1cc(C(F)(F)F)nc(S(C)(=O)=O)n1 | · | – | 53 | – | 256 | –
SMILES | LGR2 inh | EBV LMP1 NFkB | TROY signal inh | TWEAK Fn14 block | HSF-1 act | HSF1 inhib
C=CCn1c(=O)c(C(=O)Nc2ccccc2C)c(O)c2ccccc21 | – | – | – | – | 75 | –
O=c1oc2ccccc2cc1-c1cn2ccccc2n1 | 71.5 | 68.1 | 71.0 | 97.2 | – | –
Cc1sc2ncnc(N3CCC(C(=O)NNC(=O)c4ccccc4Cl)CC3)c2c1C | – | – | – | – | – | –
O=C(N/N=C/c1ccc(O)cc1)Nc1cccc2nsnc12 | – | – | – | 62.8 | – | –
O=C1CCCCc2sc(Br)c([N+](=O)[O-])c2N1 | – | – | – | – | 131.8 | –
CO[C@H]1CN(C)C(=O)c2ccc(NS(C)(=O)=O)cc2OC[C@H](C)N(Cc2cccnc2)C[C@H]1C | – | · | · | · | · | ·
COc1ccc(CN(C)C[C@H]2Oc3ccc(NS(=O)(=O)c4ccc(C)cc4)cc3C(=O)N([C@H](C)CO)C[C@H]2C)cc1 | – | · | · | · | · | ·
C[C@H]1CN([C@@H](C)CO)C(=O)c2cc(NC(=O)Cn3cnnn3)ccc2O[C@H]1CN(C)S(=O)(=O)c1ccc(Cl)cc1 | – | · | · | · | · | ·
O=C(NC1CCCC1)[C@@H]1[C@@H](CO)[C@@H]2Cn3c(cccc3=O)[C@H]1N2CC1CCCC1 | – | · | · | · | · | ·
CCc1ccc(C(C(=O)NC2CCCC2)N(C(=O)/C=C/C(=O)Nc2cc(C)on2)c2ccccc2C)cc1 (configuration not stated) | – | – | – | 56 | – | –
Cn1cnc([N+](=O)[O-])c1S(=O)(=O)Oc1ccccc1 | – | – | – | – | · | ·
CNc1cc(CSc2ccc(Cl)cc2)nc(C)n1 | – | – | – | – | 71 | –
CCOC(=O)c1sc2ccccc2c1NC(=O)c1coc2ccccc2c1=O | – | – | – | 57.3 | – | –
O=C(NC1CCCCC1)[C@@H]1[C@@H](CO)[C@@H]2Cn3c(cccc3=O)[C@@H]2N1CC1CCCC1 | – | · | · | · | · | ·
COc1ccc(OCc2cc(C(=O)NC3CCOC(C)(C)C3)no2)c2ccccc12 (configuration not stated) | – | – | – | 61.3 | 93.1 | –
NC(=O)COC(=O)c1c2c(nc3ccccc13)CCCCC2 | – | – | 55 | – | – | –
CCOc1cc(-c2sc(Nc3ccccc3)n[n+]2C)ccc1OC | – | 80.7 | – | – | – | –
O=C(NCCn1cccn1)C1CCC(=O)N(CCc2cccc(F)c2)C1 (configuration not stated) | – | – | – | – | 51 | –
CC(=O)Nc1ccc(S(=O)(=O)N(C)c2ccccc2)cc1 | · | – | – | – | – | –
Cc1cc(=O)[nH]c(SCc2cccc3ccccc23)n1 | – | – | – | – | – | –
O=C(COC(=O)/C=C/c1ccccc1Cl)Nc1cccnc1Cl | – | – | – | – | · | ·
c1coc(CSc2ncnc3c2oc2ccccc23)c1 | · | – | – | – | 66 | –
Cc1noc(C)c1S(=O)(=O)Nc1ccc2c(c1)C(=O)N([C@@H](C)CO)C[C@H](C)[C@@H](CN(C)S(=O)(=O)c1ccc(F)cc1)O2 | – | · | · | · | · | ·
CC(C)(C)OC(=O)NCc1ccc(NC(=O)c2nc[nH]c2C(=O)NCCCCNC(=O)c2[nH]cnc2C(=O)Nc2ccc(CNC(=O)OC(C)(C)C)cc2)cc1 | · | – | – | – | · | ·
